In PubChem BioAssay (NCATS):

Test: qHTS drug screen for cell cycle checkpoint inhibitors in PARPi-resistant BRCA-mutant ovarian cancer cell lines. (AID 1963452)
Settings: PEO1/OlaR viability, CellTiter-Glo luminescence, 96 h; measured here: PEO4 Z-AUC; stronger effect = lower value
Method in brief: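 PEO1, PEO4 and PEO1/OlaR ovarian cancer cells, 600 per well, exposed 96 h at 37C to a dilution series. Viability read by CellTiter-Glo luminescence, normalized to DMSO and empty wells; activity summarized as Z-AUC.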

Compound	Z-AUC
CCC(=O)OCC(=O)C1(OC(=O)CC)C(C)CC2C3CCC4=CC(=O)C=CC4(C)C3(F)C(O)CC21C (stereo not given)	-0.145
O=C(Cc1ccccc1)Nc1nnc(CCSCCc2nnc(NC(=O)Cc3ccccc3)s2)s1	1.41
Cc1[nH]nc2ncc(C(=O)N3CCC[C@H]3c3ccc(Cl)cc3)cc12	-0.0502
NS(=O)(=O)Oc1ccc2c3c(c(=O)oc2c1)CCCCC3	-0.024
Fc1ccc(-c2csc3ncnc(NCc4ccc5c(c4)OCO5)c23)cc1	0.314
CC(=O)N1CCC(Nc2cc(C(=O)NC[C@H](O)CN3CCc4ccccc4C3)ncn2)CC1	0.188
Nc1cc(COc2c(Cl)cc(C[C@H](N)C(=O)O)cc2Cl)c2oc(-c3ccccc3)nc2c1	-0.878
C=CC(=O)N1CC(N2CCN(C(=O)CNc3cc(C4(C)CC4)c(Cl)cc3O)CC2)C1	-0.295
COc1ccc(S(=O)(=O)NCc2ccc(C(=O)NCCc3ccc(Cl)cn3)cc2)cc1	-0.745
CCOCOC[C@H](C[C@H](C)C(=O)NO)NC(=O)c1ccc(Oc2ccccc2)cc1	1.19
CN(C(=O)CNC(=O)/C=C/c1cccc(Cl)c1)C1CCS(=O)(=O)CC1	-0.957
OCCOc1ccc(/C(=C(/CCCl)c2ccccc2)c2ccccc2)cc1	0.557
CNS(=O)(=O)Nc1nccc(Cc2c(C)c3ccc(Oc4ncccn4)cc3oc2=O)c1F	-1.84
C=CC(=O)Nc1cc(N2CCN(CC)CC2)ccc1Nc1cc(N(C)C(=O)Nc2c(Cl)c(OC)cc(OC)c2Cl)ncn1	0.736
CC(C)Oc1ccc(-c2nn([C@@H](C)c3oc4ccc(F)cc4c(=O)c3-c3cccc(F)c3)c3ncnc(N)c23)cc1F	-0.0554
Ac-PHSCN-NH2	0.654
CS(=O)(=O)c1ccc([C@@H](CC2CCCC2)C(=O)Nc2nccs2)cc1	0.595
CCS(=O)(=O)N1CCC(C(C)n2c(C)c(C(=O)NCc3c(OC)cc(C)[nH]c3=O)c3ccccc32)CC1 (stereo not given)	0.959
CCOc1ccc(-n2c([C@@H](C)N(Cc3cccnc3)C(=O)Cc3ccc(F)c(C(F)(F)F)c3)nc3ncccc3c2=O)cc1	1.34
COc1cc(-c2cn(C)c(=O)c3cnccc23)c(OC)cc1CN(C)C	-0.662
COC(=O)C1=C(C)NC(c2ncc(F)cc2F)=N[C@@H]1c1ccc(F)cc1Cl	0.861
CCCN(CCC)C(=O)C1=Cc2ccc(-c3ccc(C(=O)N4CCCC4)cc3)cc2N=C(N)C1	-0.0193
CC(=O)[C@]1(N)Cc2c(O)c3c(c(O)c2[C@@H](O[C@H]2C[C@H](O)[C@H](O)CO2)C1)C(=O)c1ccccc1C3=O	-0.284
Cc1ccc(NC(=O)[C@H]2CCCN(C(=O)c3c(C)cccc3F)[C@H]2c2ccc(NC3CCCC3)cc2)cc1C(F)(F)F	-0.339
Nc1ncc(C(=O)NC2CN(C(=O)C3CC3)C2)c2ccc(-c3cccc(F)c3)nc12	0.359
